Compound activity: PubChem BioAssay, National Center for Advancing Translational Sciences (NCATS)
Compounds with a hit are over-represented: about 11% of the library has one in this group of screens.
NPR1 antag = human Npr1 receptor antagonism. HEK293 hNpr1 GloSensor cGMP, ANP-stimulated luminescence. Potency, µM (doses to about 46.3 µM), without a hit: at the top dose activity change, negative = inhibition, actives largely listed as inhibitors. 76,000 tested, 1.6% active. AID 1347048; calls by dose curve; also: nearly all actives have a fitted effect of over 60% in size
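HEK293 cells stably expressing human Npr1 and cGMP GloSensor pGS-40F, loaded 2 h with 2% GloSensor reagent, given compound 30 min at room temperature. Luminescence read before and 20 min after 0.1 nM hNppA.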
Luciferase inh = blocks purified firefly luciferase enzyme activity. Potency, µM (top dose mostly 115 µM), hits mostly inhibitors. P08659. purified P. pyralis luciferase, luminescence, biochemical. 76,000 tested, 2.5% active; also: nearly all actives have a fitted effect of over 65% in size
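Luminescence read by CCD imaging after purified firefly luciferase (10nM final) was added to substrate buffer holding 10uM D-luciferin and 10uM ATP, pH 7.5, pre-dosed with compound.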
HEK293 tox = HEK 293 cell cytotoxicity | HEK 293 viability, ATP luminescence (CellTiter-Glo), 48-72 h | 94,000 tested, 6.6% active | Potency, µM (series often up to 115 µM), inactives show top-dose activity change, negative = cytotoxicity, most hits filed as inhibitors; also: nearly all actives have a fitted effect of over 60% in size
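Read-out: CellTiter-Glo ATP luminescence. Cells: HEK 293, 250 cells/well. Exposure: 48 or 72 hr, 37 degree Celsius.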
NIH3T3 tox = cytotoxic compounds in NIH 3T3 cells; NIH 3T3 viability, CellTiter-Glo ATP luminescence, 48-72 h; Potency, µM (top dose mostly 96.7 µM), for inactives: top-dose activity change, negative = cytotoxicity, actives largely listed as inhibitors; 94,000 tested, 4.3% active; also: nearly all actives have a fitted effect of over 55% in size
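Luminescent ATP readout (CellTiter-Glo, 10 min RT) after 48 or 72 hr compound exposure of NIH 3T3 cells seeded at 400 cells/well in 1536-well format; quantitative HTS.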
Active calls of the source: *; i = inactive; ? = inconclusive; . = no result given; ! = repeats disagree; [ ] = remark or other dose. Unless noted, calls follow the shape of the dose curve; as a rule, active = well fitted curve in the direction sought with a large enough effect; inconclusive = small, poorly fitted or top-dose-only effect, or another doubt; inactive = no such curve, though single readings can be large; an effect the other way counts as inactive or inconclusive. % is scaled to controls: 0 for no effect and ±100 for the full control effect; potency is read from the fitted curve at half-maximal effect.

SMILES | NPR1 antag | Luciferase inh | HEK293 tox | NIH3T3 tox
Cc1nn(-c2ccccc2)c2c1C(C(C)C)N(C1CCN(C(=O)c3ccc(Cl)nc3)C1)C2=O (centres undefined) | . | . | ? | -26%
COc1ccc(C2=NOC3(CCN(Cc4ccsc4)C3)C2)cc1 (centres undefined) | -28%[70.6 µM] | i | ? | ?
O=C(Cc1c[nH]c2ncc(-c3cccnc3)cc12)NCc1cccc(F)c1 | -23%[70.6 µM] | i | ? | 25µM*
Cc1nnc(-c2cc(-c3ccsc3)ccn2)n1-c1ccccc1 | -8%[70.6 µM] | i | ? | ?
Cc1nc(-c2ccc(OC3CCN(C(=O)c4nn(C)c5ccccc45)C3)cc2)no1 (centres undefined) | -21% | i | 45µM* | ?
Cc1cccc(C(=O)NC2CCN(c3cc(-c4ccc(Cl)cc4)[nH]n3)CC2)c1 | -2% | i | ? | ?
Cc1noc(C)c1-c1cc2cc(CO)oc2c(NC2CCOCC2)n1 | -19%[70.6 µM] | i | ? | 25µM*
O=C1CCN(C(=O)Cc2c[nH]c3ccccc23)CCCC(C(=O)NCc2ccccc2)CCN1 (centres undefined) | -1% | i | -10% | -24%
Cc1ccc(C(=O)N2CCN(C(=O)c3nc4cccnc4n(C4CC4)c3=O)CC2)cc1 | . | . | 4% | -7%
NC(=O)Cn1ccc2cc(OCC3CCN(C(=O)C4CC4)CC3)cnc21 | -1%[70.6 µM] | ? | -20%[172 µM] | ?
O=C(C1CCN(Cc2ccccc2-c2cccnc2)CC1)N1CCC(c2ccccc2)CC1 | . | . | 35µM* | 45µM*
COc1ccc(-c2nccc3c(=O)cc(N(C)C)oc23)cn1 | 2%[70.6 µM] | i | i | 50µM*
C=CCC(=O)N1CCCC1C(=O)Nc1ccc(-c2cccc(OC)c2)cc1 (centres undefined) | -2% | 25µM* | ? | -6%
COc1ccc(CN2CC(Oc3ccc(F)c(C)c3)C2)cc1 | -5%[70.6 µM] | i | 89µM* | ?
CCCC1CN(Cc2cccc(F)c2)C(=O)c2ccc(C)nc2O1 (centres undefined) | . | . | 50µM* | ?
CN1CCCCCC(O)c2cc(C(=O)NCc3cc(F)cc(F)c3)ccc21 (centres undefined) | -20% | i | ? | ?
Cc1ccc2[nH]c(=O)c(CCC(=O)N3CCCCC3)cc2c1 | 3% | 40µM* | 19% | i
O=C(CCC1CCN(S(=O)(=O)c2ccccc2)CC1)N1CCCC1 | -3% | i | ? | ?
O=C(Cc1ccc(F)cc1)N1CCN(c2nccc(Nc3ccccc3Cl)n2)CC1 | . | . | 40µM* | 28µM*
COC1CN(c2cccc(F)c2)C12CCN(C(=O)NC(C)(C)C)CC2 (centres undefined) | -1% | i | ? | -18%
CCOC(=O)C1(Cc2ccccc2F)CCCN(C(=O)c2ccc3c(c2)OCCO3)C1 (centres undefined) | 1% | ? | ? | ?
O=c1n(-c2ccc([N+](=O)[O-])cc2)nc2n1CCN(Cc1ccsc1)C2 | -25%[70.6 µM] | ? | 40µM* | ?
CC(C)(C)C1CCC2(CC1)NC(=O)N(CC(=O)N1CCN(c3ccccc3)CC1)C2=O (centres undefined) | 1% | i | -23% | -13%
CN(C(=O)Nc1ccc(Cl)cc1)C1CCCc2ccccc21 (centres undefined) | -6%[70.6 µM] | 28µM* | 89µM* | ?
COc1cccc(C(=O)Nc2ccc3ncnc(N4CCCCC4)c3c2)c1 | -22% | i | ? | ?
SMILES | NPR1 antag | Luciferase inh | HEK293 tox | NIH3T3 tox
COc1ccc(C(=O)NC2CCN(c3cc(-c4ccc(Cl)cc4)[nH]n3)C2)c(C)c1 (centres undefined) | -16% | i | ? | ?
O=S(=O)(NC[C@H]1Cn2c(-c3ccc(F)cc3)cnc2CO1)c1ccc(Cl)cc1 | ? | i | 100µM* | ?
Fc1ccc(CN2CCN(C3CCNC3)CC2)cc1Cl (centres undefined) | 8% | i | -20% | -8%
O=C(Nc1ccc(OC(F)(F)F)cc1)c1cc(-c2ccc[nH]2)n[nH]1 | 1% | ? | 13µM* | 25µM*
CN(C(=O)Cc1ccc(F)cc1)C1CCCc2ccccc21 (centres undefined) | 0%[70.6 µM] | i | 100µM* | -24%[138 µM]
Cc1ccccc1C(=O)N1CCC(n2cc(-c3nc(-c4ccccc4)no3)nn2)C1 (centres undefined) | 7.9µM* | ? | ? | ?
Cc1nn2c(c1-c1ccccc1C(C)C)N(Cc1ccc(F)cc1)CCC2 | -15%[70.6 µM] | i | 50µM* | 28µM*
